An excerpt weighted towards active compounds, which were near 11% of everything screened.
PNC inhibitor – blocks assembly of the perinucleolar compartment | PC3M PTB-GFP, PNC prevalence imaging, 16 h; hits give low values | activity change (PNC), negative = inhibition, % at 10 µM | 140,000 compounds, 3.1% hits | AID 2417;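 active = readout at or below -70, meaning at least 70% loss of cells showing the perinucleolar compartment, a nuclear body marking cancer cells; inconclusive = readout between -30 and a set limit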;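 also: plate controls were DMSO wells for no effect and camptothecin positive control wells for full effect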
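Compounds are pinned in duplicate onto adhered PC3M cells stably expressing GFP-tagged PTB and incubated 16 h at 37 C. Cells are then fixed, nuclei stained with Hoechst, and PNC-positive cells counted.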
JMJD2E inh – JMJD2E (human) inhibition | JMJD2E catalytic domain, FDH-coupled NADH fluorescence (FDH is formaldehyde dehydrogenase) | B2RXH2 | Potency, µM (doses to about 57.1 µM), for inactives: at the highest dose activity change, negative = inhibition, actives largely listed as inhibitors | 230,000 compounds, 1.6% hits;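 also: potency is read from the fitted curve at half-maximal effect; 0% = wells with enzyme and -100% = buffer wells without enzyme; nearly all actives have a fitted effect of over 50% in size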
Target sequence (B2RXH2 1-337 limits assumed): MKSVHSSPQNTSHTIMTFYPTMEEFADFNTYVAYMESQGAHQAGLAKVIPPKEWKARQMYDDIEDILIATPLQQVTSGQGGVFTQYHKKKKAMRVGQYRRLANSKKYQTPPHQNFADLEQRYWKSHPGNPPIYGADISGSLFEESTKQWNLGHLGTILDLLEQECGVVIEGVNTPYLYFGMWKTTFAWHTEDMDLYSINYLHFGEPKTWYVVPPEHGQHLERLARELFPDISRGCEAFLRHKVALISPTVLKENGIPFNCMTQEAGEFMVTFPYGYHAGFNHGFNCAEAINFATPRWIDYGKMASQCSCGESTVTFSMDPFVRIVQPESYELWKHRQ
ALDH1A1 inh – ALDH1A1 (human) enzyme inhibition | P00352 | Purified ALDH1A1, NADH fluorescence, propionaldehyde substrate | Potency, µM (doses to about 75.3 µM), for inactives: top-dose activity, negative = inhibition, usual class: inhibitors | 220,000 compounds, 7.3% hits | AID 1030;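 also: potency is read from the fitted curve at half-maximal effect; plate controls were no enzyme wells and a reference inhibitor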
HPGD inh – blocks human HPGD enzyme activity. P15428. purified HPGD, NADH fluorescence kinetic, PGE2 substrate. Potency, µM, for the others: at the highest dose activity change, negative = inhibition, most hits filed as inhibitors. 150,000 compounds, 4.3% hits. AID 894; also: potency is read from the fitted curve at half-maximal effect
Target sequence (P15428 whole entry, looked up): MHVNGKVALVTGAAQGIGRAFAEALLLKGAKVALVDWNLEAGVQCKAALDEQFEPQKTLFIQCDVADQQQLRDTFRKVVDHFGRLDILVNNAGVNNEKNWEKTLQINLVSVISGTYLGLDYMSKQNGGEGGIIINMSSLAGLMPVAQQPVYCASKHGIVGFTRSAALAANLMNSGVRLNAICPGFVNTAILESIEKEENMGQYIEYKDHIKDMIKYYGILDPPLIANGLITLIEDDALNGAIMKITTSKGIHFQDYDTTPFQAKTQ
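NADH formation kinetics: reaction with 30 uM PGE2 and 1 mM NAD+ (final), 20 nM enzyme, Tris-HCl pH 8 with Tween 20, after 15 min compound preincubation at room temperature. Fluorescence change, last versus first of five reads.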
Numbers without * were called inactive; ? = inconclusive; · = no result shown; [ ] = remark or other dose. Unless noted, calls follow the shape of the dose curve; as a rule, active = well fitted inhibition curve with a large enough effect (not every such curve was filed as active); inconclusive = small, poorly fitted or top-dose-only effect, or another doubt; inactive = no such curve, though single readings can be large or run the other way. Unless noted, % is scaled to controls: 0 for no effect and ±100 for the full control effect.

SMILES	PNC inhibitor	JMJD2E inh	ALDH1A1 inh	HPGD inh
COC(=O)Cc1[nH]n(-c2nc3ccccc3s2)c(=O)c1C(C)=Nc1ccc(Cl)cc1	·	35.5µM*	·	·
COc1ccccc1CN1C(=O)[C@@H]2C(CC(N)=O)NC3(C(=O)Nc4c3ccc(Cl)c4C)[C@@H]2C1=O (some centres not stated)	4.7	-1.6%	?	·
NC(=O)C[C@H](N)C(N)=O	·	·	-0.5%[13.5 µM]	-14.3%
C=CCN(CC(=O)O)S(=O)(=O)c1ccccc1C(F)(F)F	·	-3.9%	-5.1%	·
CN(C)Cc1ccccc1-c1nc(NC2CCNCC2)c2ccccc2n1	·	·	-10.7%	·
CCOc1ccccc1-n1c(N)c(C(N)=O)sc1=S	-11.2	-2.2%	?	-25.7%
COc1ccc(Oc2nc3c(c(=O)n(C)c(=O)n3C)n2Cc2ccccc2)cc1	7.7	-3.0%	15.8µM*	-11.1%
CCS(=O)(=O)C1=NN2C(=N)/C(=C\c3ccc(SCc4ccco4)o3)C(=O)N=C2S1	·	?	1.78µM*	·
O=C1C=C(NNC(=O)c2ccccc2Br)CCC1	124.4	-22.3%	1.7%	-13.1%
Cc1ccc(NC(=O)Cc2cc(C(=O)O)c3ccccc3n2)c(C)c1	·	-15.6%	10.6%	·
CCOC(=O)CC(=O)CSc1nc(-c2ccccc2)cc(-c2ccccc2)c1C#N	9.9	?	?	?
O=[N+]([O-])c1ccc(N2CCOCC2)cc1N1CCCCC1	·	-5.6%	5.62µM*	·
Cc1ccc(-c2cc(C(=O)N/N=C/c3c(C)nn(-c4ccccc4)c3C)n[nH]2)s1	-115.1*	?	?	?
O=C1Nc2ccc(I)cc2/C1=C/c1cc(Br)c(O)c(Br)c1	·	1.8%	-6.9%	3.55µM*
CN1CC=C2C(C#N)=C(N)C(C#N)(C#N)[C@H](c3cccs3)[C@H]2C1	-94.1*	?	?	?
COc1cc(C=O)c(Br)cc1OCC(=O)NCCc1ccccc1	·	-19.1%	-5.8%	·
O=C1CCC(=O)N1c1cccc(OS(=O)(=O)c2ccccc2)c1	?	13.4%	0.355µM*	-6.2%
CCOc1ccc(CC(=O)NNC(=S)Nc2ccccc2)cc1Br	65.3	8.2%	31.6µM*	-14.6%
Cc1cc(/C=N/NC(N)=S)c(C)n1-c1ccc(Cl)c(Cl)c1	45.9	-25.6%	15.8µM*	?
Cc1ccc(C(C#N)c2ccc(C(=O)c3ccc(F)cc3)cc2)cc1 (configuration not stated)	40.6	-3.2%	?	-14.0%
COc1ccc(S(=O)(=O)N2CCCC(C(=O)NC3CCCCC3)C2)cc1 (configuration not stated)	-102.2*	3.0%	7.7%	-16.6%
COc1ccc(NC(=O)CSc2nnc(Cc3cccn3C)n2-c2ccc(OC)cc2)cc1	-17.0	-8.4%	14.1µM*	-3.0%
O=C(Nc1ccccc1)N1CCCc2ccccc21	-100.0*	4.9%	5.4%	-27.5%
O=C(CCl)N(CCCNC(=O)C(F)(F)F)c1ccc([N+](=O)[O-])cc1	·	3.5%	·	·
Cc1cc(C)c(S(=O)(=O)Nc2ccc3c(c2)CCC3)c(C)c1	-89.1*	-3.1%	-3.7%	-21.3%
SMILES	PNC inhibitor	JMJD2E inh	ALDH1A1 inh	HPGD inh
CN1CC(c2ccccn2)C2(SC(=S)N(Cc3ccccc3)C2=O)C12C(=O)Nc1ccccc12 (configuration not stated)	15.7	-9.9%	25.1µM*	-3.4%
CC(C)(C)OC(=O)NCC(=O)Oc1cc2oc(=O)cc(-c3ccccc3)c2cc1Cl	?	?	25.1µM*	?
O=C(Nc1ccc(F)cc1)c1ccccc1NS(=O)(=O)N1CCCC1	·	?	-1.4%	·
NS(=O)(=O)c1ccc(NC(=S)NC(=O)c2ccc3c(c2)OCO3)cc1	·	4.8%	?	·
NS(=O)(=O)c1ccc2c(c1)C1C=CCC1C(C1CC=CCC1)N2 (configuration not stated)	-27.9	?	?	-16.6%
CCc1ccc(C(=O)/C=C2\Sc3ccccc3NC2=O)cc1	19.6	5.5%	?	-14.2%
Cc1ccc(C(=O)Nc2sc3c(c2C(=O)O)CCCCC3)o1	?	-4.8%	18.9µM*	14.1µM*
Cc1occc1-c1nnc(SCC(=O)NCc2ccco2)n1CC(C)C	1.3	?	?	-13.4%
COc1ccc(/C=C2\N=C(C)OC2=O)cc1[N+](=O)[O-]	·	0.0%	17.8µM*	·
Cn1c(=O)cc(SCC(=O)N2CCCC2)c2ccccc21	-88.6*	-9.6%	?	15.8µM*
CCCCn1c(/N=C/c2ccccc2NS(=O)(=O)c2ccc(C)cc2)nc2ccccc21	?	-10.4%	-9.2%	-27.1%
CCOc1ccc(C2=CS/C(=C(\C#N)c3nnc4n3CCCCC4)N2CC)cc1	?	6.5%	?	?
C=CCN1CCc2c(cc(O)c(O)c2Cl)C(c2cccc(C)c2)C1 (configuration not stated)	·	14.1µM*	1.7%	-9.8%
O=C1CC(C(=O)N(c2cccc(F)c2)C(C(=O)NC2CCCC2)c2ccccn2)CS1 (configuration not stated)	-2.0	0.5%	10µM*	-1.5%
Cc1ccc(-n2cc3c(=O)n(C)c(=O)n(C)c3c2)cc1C	15.5	-11.5%	14.1µM*	-19.5%
Cn1c(SCCC#N)nnc1-c1ccc(F)cc1	·	-0.2%	0.6%	·
C=CCNC(=O)CSc1nnc(-c2ccccn2)n1Cc1ccccc1	·	3.5%	35.5µM*	·
Cc1cc(C(=O)N/N=C/c2cc(N=Nc3ccccc3)ccc2O)n[nH]1	-8.0	5.01µM*	-10.4%	-21.7%
CCCCCCCCCCCCCCCCCC(=O)NCCc1ccc(O)c(O)c1	·	4.3%	-1.9%	1.5%
CC(C)c1nnc(SCC(=O)NCc2ccc3c(c2)OCO3)n1C	-100.0*	-1.4%	-0.2%	-14.5%
Cc1ccc(S(=O)(=O)Oc2cccc(/C=N/n3cnnc3)c2)cc1	17.6	-15.2%	0.891µM*	?
O=c1c(-c2cc(F)cc(F)c2)nc2cnc(N3CCNCC3)nc2n1Cc1cccs1	·	·	?	-16.4%
